Compound activity (PubChem)
Sampled rows, rich in hits. Any-hit rate of the full collection: about 4.5%.
Mdm2-MdmX inh = inhibitors of human Mdm2/MdmX interaction; hit rate 3% among 330,000; SaOS-2 split-luciferase Mdm2/MdmX complementation, luminescence; inhibition, % at 8 µM;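 active means inhibition of at least 50% at 8 µM in the primary screen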
Target sequence (O15151 whole entry, looked up): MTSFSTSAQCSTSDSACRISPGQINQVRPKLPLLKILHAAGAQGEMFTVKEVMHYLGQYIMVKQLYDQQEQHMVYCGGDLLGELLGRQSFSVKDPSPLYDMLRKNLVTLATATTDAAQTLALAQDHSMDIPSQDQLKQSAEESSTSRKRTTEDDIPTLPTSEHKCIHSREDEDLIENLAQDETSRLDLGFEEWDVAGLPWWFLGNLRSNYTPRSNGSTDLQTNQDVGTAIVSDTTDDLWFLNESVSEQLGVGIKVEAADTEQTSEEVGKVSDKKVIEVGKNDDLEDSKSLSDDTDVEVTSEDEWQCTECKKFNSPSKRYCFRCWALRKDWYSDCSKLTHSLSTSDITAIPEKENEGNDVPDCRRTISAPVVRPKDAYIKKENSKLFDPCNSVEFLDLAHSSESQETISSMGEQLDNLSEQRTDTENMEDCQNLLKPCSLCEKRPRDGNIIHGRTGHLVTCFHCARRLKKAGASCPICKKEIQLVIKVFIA
Target sequence (Q00987 whole entry, looked up): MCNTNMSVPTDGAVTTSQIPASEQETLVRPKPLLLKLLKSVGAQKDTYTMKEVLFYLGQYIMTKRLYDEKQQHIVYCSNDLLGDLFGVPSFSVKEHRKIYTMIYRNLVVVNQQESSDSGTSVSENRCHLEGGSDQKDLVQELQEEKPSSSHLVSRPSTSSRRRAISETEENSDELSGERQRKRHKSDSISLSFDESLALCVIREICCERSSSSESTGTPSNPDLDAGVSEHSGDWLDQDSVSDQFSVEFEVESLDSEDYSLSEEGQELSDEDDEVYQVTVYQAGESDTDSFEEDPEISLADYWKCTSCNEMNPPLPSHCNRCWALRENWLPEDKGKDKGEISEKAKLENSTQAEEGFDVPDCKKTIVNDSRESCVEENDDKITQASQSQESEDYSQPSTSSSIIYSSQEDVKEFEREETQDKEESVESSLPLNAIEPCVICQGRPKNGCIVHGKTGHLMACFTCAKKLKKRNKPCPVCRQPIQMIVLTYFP
CSC inhib = blocks cancer stem cells. hit rate 1.1% among 300,000. cancer stem cell-like cells viability, luminescence. AID 2717. inhibition, % at 7.5 µM; in the data active means inhibition above about 75%; tested in HMLE shEcad cells
Beta cell apopt = blocks beta cell apoptosis. AID 435005. protection from apoptosis, % (no concentration beside the values). hit rate 0.8% among 300,000. INS-1E cytokine-induced death, ATP luminescence, 48 h; percent of positive-control rescue, neutral wells zero;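 active means Every replicate reaches about 75%, or at least half do and their mean reaches it too, limit read from the data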;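 further: 0% = cytokine-treated negative control wells and 100% = positive control rescue; higher means more ATP so stronger rescue from cytokine killing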
697 NFkB inh = lowers PMA/ionomycin-induced NF-kB signal in 697 B cells. 697 B-cell NF-kB luciferase reporter, 16 h. AID 435022. inhibition, % at 4 µM. hit rate 0.33% among 330,000; in the data active means inhibition above about 35%
Jurkat NFkB inh = lowers PMA/ionomycin-induced NF-kB signal in Jurkat cells | hit rate 0.53% among 330,000 | inhibition, % at 4 µM | PMA/ionomycin-induced NF-kB luciferase reporter, luminescence; in the data active means inhibition above about 50%
Gli-Sufu antag = antagonists of Gli-Sufu signaling. Sufu-KO-LIGHT fibroblasts, Gli luciferase reporter luminescence. inhibition, % at 5 µM. hit rate 0.74% among 340,000;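 active means inhibition above about 55%, limit read from the data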;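 further: 0% = DMSO-treated cells and 100% = wells with medium but no cells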
Gli-Sufu confirm = Gli-SUFU antagonism confirmation, single concentration; shares compounds with Gli-Sufu antag; Sufu-KO-LIGHT cells, Gli luciferase reporter, luminescence; inhibition, % at 5 µM; hit rate 40% among 2,500;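 active means mean inhibition at 5 µM reaching about 45%, limit read from the data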;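 further: plate controls were DMSO-treated cells for no effect and wells lacking cells for full effect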
Gli cytotox = counter-screen for Gli-SUFU antagonists: cytotoxicity; shares compounds with Gli-Sufu antag; cytotoxicity, % at 5 µM; hit rate 32% among 2,500; Sufu-KO-LIGHT cells cytotoxicity, ATP luminescence;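 active means mean cytotoxicity at 5 µM above about 25%, limit read from the data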;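 further: cells exposed to compound overnight for roughly 16 to 18 hours; plate controls were DMSO wells with cells for no effect and medium without cells for full effect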
Wnt3a counter = Wnt3a reporter inhibition counter-screen | shares compounds with Gli-Sufu antag | Wnt-LIGHT cells, Wnt3a-driven luciferase reporter, luminescence | inhibition, % at 6.25 µM | hit rate 20% among 2,500;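 active means mean inhibition above about 25%, limit read from the data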
* = called active by the depositor; . = no result given.

SMILES | Mdm2-MdmX inh | CSC inhib | Beta cell apopt | 697 NFkB inh | Jurkat NFkB inh | Gli-Sufu antag | Gli-Sufu confirm | Gli cytotox | Wnt3a counter
O=C(CN1C(=O)c2ccccc2C1=O)Nc1ccccc1C(=O)NC1CCCCCC1 | 22.7 | -4.2 | 0.2 | 27.7 | 13.2 | 98.8* | 15.0 | 10.3 | 1.6
CCN(CC)CCCNC(=O)CCn1nc(-c2ccccc2)ccc1=O | 8.2 | -18.0 | -2.8 | 4.3 | 10.2 | 10.0 | . | . | .
CNC(=O)c1ccsc1NC(=O)c1ccc2c(c1)CCCC2 | -96.1 | 70.3 | 4.6 | -57.2 | -65.3 | -57.3 | . | . | .
Cc1cc(-c2ccccc2)nc(N/N=C/c2ccccc2)n1 | -22.3 | 16.3 | 6.1 | -15.2 | -32.8 | 16.1 | . | . | .
CCOC(=O)C1=C(c2ccccc2)Nc2ncnn2C1c1ccc(C(=O)O)cc1 (stereo not given) | -48.8 | -17.1 | -9.7 | 21.7 | 1.1 | -9.1 | . | . | .
CCOC(=O)C1=C(C)NC(C)=C(C(=O)OCC)C1C | 32.4 | -19.3 | -12.4 | 25.7 | -3.2 | 53.2 | 14.6 | 0.9 | 11.2
O=C(Cc1ccc([N+](=O)[O-])cc1)N1CCCCCC1 | -9.6 | 1.8 | . | 8.6 | 16.2 | -10.7 | . | . | .
Cc1cccc(NC(=O)C2CCCN(C(=O)Nc3ccccc3)C2)c1C (stereo not given) | -2.2 | -8.4 | 3.7 | 10.1 | -5.9 | 57.6* | 3.9 | 24.1 | -17.0
Cc1ccc(-c2nc(Nc3ccc(O)cc3)c3ccccc3n2)cc1 | 39.3 | 73.1 | -5.3 | -14.6 | -29.3 | 6.9 | . | . | .
S=C(NCCc1ccccc1)Nc1ccc(Cl)cc1Cl | 9.0 | . | 5.7 | -1.3 | 4.6 | 65.3* | 13.4 | 10.3 | -30.0
Cn1ncc2c(=O)[nH]cnc21 | 6.7 | -7.3 | . | 21.5 | 5.6 | 0.1 | . | . | .
CCc1ccc(CN(C)C(=O)c2cc(COc3cccc4cnccc34)on2)cc1 | 19.1 | 0.4 | 77.7* | -13.1 | 42.9 | 64.8* | 61.7* | 25.1* | -1.7
O=[N+]([O-])c1ccc(N/N=C/c2sc(N3CCOCC3)nc2-c2ccccc2)c(S(=O)(=O)Nc2ccc(Cl)cc2)c1 | . | . | . | . | . | 90.2* | 90.0* | 3.4 | 72.0*
O=C(c1ccc(-c2ccccc2)cc1)C1CCCN(Cc2ccncc2)C1 (stereo not given) | -13.5 | 34.0 | 11.7 | -8.5 | 5.2 | 52.0 | 27.7 | 12.1 | -38.7
CC1(C)CC(=O)N(c2ccc(Cl)cc2Cl)C(=O)C1 | 19.0 | 10.7 | -6.4 | 16.5 | 15.2 | 68.5* | 7.0 | 4.5 | -11.8
CC(C)(C)C(=O)Nc1cc2nn(-c3ccccc3)nc2cc1Cl | . | . | . | . | . | 80.5* | 86.8* | 83.0* | 104.5*
COc1ccc(C2(O)CN(c3ccc(C)cc3)C3=[N+]2CCCC3)cc1 (stereo not given) | 16.4 | 17.2 | 8.6 | 7.3 | -8.0 | 53.6 | 55.5* | 33.0* | -0.3
Cc1ccc(-c2c[n+](Cc3ccc(Cl)c(Cl)c3)c3n2CCC3)cc1 | 35.0 | 33.5 | 89.0* | -31.4 | 11.3 | 84.6* | 79.7* | 26.4* | -13.6
C/C(=N/Nc1ncc(Br)cn1)c1ccc(Br)cc1 | 13.6 | -6.3 | 0.4 | -45.1 | -33.0 | -0.1 | . | . | .
COc1ccc(-c2cc(C(=O)NCc3ccco3)c3ccccc3n2)cc1OC | -12.1 | . | . | 22.0 | -5.1 | -0.6 | . | . | .
Cc1cc(=O)oc2cc(OCC(=O)N3CCc4ccccc4C3)ccc12 | 0.5 | -7.3 | -4.1 | 20.7 | 22.8 | 5.4 | . | . | .
Cc1cc(C(=O)COC(=O)c2cccc(O)c2)c(C)n1C1CC1 | 36.7 | -5.2 | 2.1 | -34.6 | -133.6 | 99.0* | 6.9 | 32.8* | 64.4*
NC(=O)c1ccc(NC(=O)COC(=O)CNC(=O)c2sc3ccccc3c2Cl)cc1 | 1.8 | -1.7 | -6.1 | 10.5 | -12.8 | . | . | . | .
O=C(COC(=O)CCC1CCCC1)Nc1ccc(F)cc1Cl | 10.1 | . | -9.4 | 19.2 | -23.7 | 0.9 | . | . | .
COc1ccc(CN(C)C(=O)c2cccc(NC(=O)CC3SC(N4CCCCC4)=NC3=O)c2)c(OC)c1 (stereo not given) | . | . | . | . | . | 65.4* | 48.9* | 12.8 | -4.8
SMILES | Mdm2-MdmX inh | CSC inhib | Beta cell apopt | 697 NFkB inh | Jurkat NFkB inh | Gli-Sufu antag | Gli-Sufu confirm | Gli cytotox | Wnt3a counter
CCc1ccccc1NC(=O)CSc1nc2n[nH]c(C)c2c(=N)n1-c1ccc(OC)cc1 | . | . | . | . | . | 5.9 | . | . | .
CC(=O)Nc1ccc(S(=O)(=O)NCCC(=O)NC(C)c2cccs2)cc1 (stereo not given) | 5.4 | -7.9 | -1.7 | 0.6 | -12.9 | -3.3 | . | . | .
CC1CCN(C(=O)c2[nH]cnc2C(=O)N[C@@H](C)c2ccccc2)CC1 | 29.6 | -17.3 | 0.7 | 9.0 | 3.5 | 6.1 | . | . | .
Cc1cc(NC(=O)CSc2nc3c([nH]c4ccccc43)c(=O)n2-c2ccccc2F)no1 | 32.7 | 7.3 | -12.1 | -18.0 | 6.4 | 58.4* | 55.9* | 23.2 | 18.8
COc1ccccc1C(=O)Nc1ccc2oc(-c3ccc(F)cc3)nc2c1 | -17.2 | -3.1 | 5.4 | -45.3 | -32.7 | 95.3* | -11.6 | 15.9 | -70.8
CCOc1ccc(/C=C(\C)C(=O)c2c(C)cc(C)[nH]c2=O)cc1 | 26.2 | -9.3 | . | 5.0 | -0.3 | -1.1 | . | . | .
CCOc1ccc(S(=O)(=O)N2CCOCC2)cc1NC(=O)CN1C(=O)NC(C)(c2ccccc2)C1=O (stereo not given) | 3.8 | -4.1 | 2.3 | -3.8 | -0.7 | -6.1 | . | . | .
O=c1cc(CSc2nnc(Nc3ccccc3)s2)nc2sccn12 | 5.0 | 0.3 | -1.3 | -5.5 | -9.3 | 54.9 | 19.3 | 18.3 | -8.6
CCN(C(=O)CSc1nc(N)cc(=O)[nH]1)c1c(N)n(Cc2ccccc2)c(=O)[nH]c1=O | -10.9 | -10.9 | 0.5 | 18.2 | 7.4 | -5.6 | . | . | .
CC(C)(C)c1ccc2c(c1)OC(C(=O)N/N=C\c1ccc[nH]1)CO2 (stereo not given) | 16.9 | 118.6* | 69.9 | -16.6 | 6.1 | 89.6* | 91.5* | 9.1 | -13.7
Cc1cc(N2CCCCCC2)nc(-c2ccccc2O)n1 | 30.9 | 23.1 | -2.6 | -0.8 | 1.4 | 84.8* | 20.3 | 15.2 | -16.2
Cc1ccc(N(CC(O)CN2CCCCC2)S(=O)(=O)c2ccc(C)cc2)cc1 (stereo not given) | 17.0 | -5.4 | 2.1 | 2.6 | 15.4 | -11.9 | . | . | .
O=C(N/N=C/c1cc2ccccc2nc1Cl)[C@H]1C[C@@H]1c1ccccc1 | 23.0 | 0.3 | 10.5 | -39.0 | 34.5 | 73.4* | 36.9 | 17.4 | -59.1
CCN(CC)S(=O)(=O)c1ccc(N2CCN(c3ccccc3OC)CC2)c(N)c1 | 8.4 | 9.8 | 126.3* | 2.5 | 16.0 | 65.5* | 77.7* | 27.7* | 31.5*
COc1ccc(OC)c(NC(=S)N2CCN(C(=O)C3CCCO3)CC2)c1 (stereo not given) | 12.8 | . | -4.6 | 5.4 | -7.6 | 7.4 | . | . | .
Cc1cc(C(=O)Nc2ccc3ccccc3c2)oc1C | -159.3 | 13.3 | 12.1 | -173.7 | -138.1 | -130.0 | . | . | .
CSc1cccc(N2C(=O)C3CCCN3C2=S)c1 (stereo not given) | -8.8 | -9.4 | -8.2 | -4.4 | 16.5 | -19.2 | . | . | .
Cc1ccc2ccc3ccc(C)nc3c2n1 | 29.6 | 8.2 | 77.5* | -2.7 | -0.7 | 52.6 | 47.3* | 13.0 | -17.3
